We go through 9 compounds from PubChem BioAssay (Tox21).

Records with an inconclusive call do not appear. A structure can be active in one record and inactive in another. Active and inactive are the calls of the source. Unless noted, calls come from the whole dose curve; as a rule, active = well fitted curve in the direction sought with a large enough effect in the repeat runs; inconclusive = weak or mixed curves; inactive = no such curve, though single readings can be large; an effect the other way counts as inactive or inconclusive.

Test [1] has as its target Thyrotropin receptor (Homo sapiens) (UniProt P16473). The test can be described thus: qHTS assay to identify small molecule antagonists of the thyroid stimulating hormone receptor (TSHR) signaling pathway (AID 1259385; calls by dose curve; note: % is set by controls: 0 for no effect and ±100 for the full control effect; nearly all actives have a fitted effect of over 20% in size). Summed up: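 TSHR-HEK293 cells were plated and held 18 h at 37C/5% CO2, then given compound plus Ro20-1724 and stimulated with TSH at 1.5 ng/mL final. After 30 min at room temperature, cAMP was detected with cAMP-d2/anti-cAMP-cryptate (1 h) by fluorescence.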
(In general: In qHTS, concentration-response curves come from the screen itself.)

A short description of test [2]: qHTS assay to identify small molecule agonists of the estrogen receptor alpha (ER-alpha) signaling pathway in the presence of an antagonist - cell viability counter screen (AID 1259386).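 Note: cells exposed to compounds for 22 h at 37 °C before the viability read; nearly all actives have a fitted effect of over 30% in size.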 Note: potency is the fitted concentration of half-maximal effect. In outline: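 ICI-182,780 at 10.0nM final accompanies the compound titration (15 concentrations, 22hr, 37C) on VM7Luc4E2 cells. The CellTiter-Fluor fluorescence readout runs in the same wells as the luciferase assay.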

For test [3], the target named is Progesterone receptor (Homo sapiens) (UniProt P06401). In words: qHTS assay to identify small molecule agonists of the progesterone receptor (PR) signaling pathway (AID 1346784; calls by dose curve; note: nearly all actives have a fitted effect of over 30% in size; note: potency is the fitted concentration of half-maximal effect; for activation: % is set by controls: 0 for no effect and ±100 for the full control effect). In outline:
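Agonist qHTS: compounds pinned onto 3,000 PR-UAS-bla HEK 293T cells per well in charcoal-stripped serum medium, 16hr at 37C, then beta-lactamase activity measured by LiveBLAzer FRET fluorescence after 2 hours at room temperature.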

Test [4] is described as follows: qHTS assay to identify small molecule antagonists of the progesterone receptor (PR) signaling pathway - cell viability counter screen (AID 1346798). Note: nearly all actives have a fitted effect of over 50% in size. Note: potency is the fitted concentration of half-maximal effect. Summed up: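 Cytotoxicity read as CellTiter-Glo luminescence (30 min, room temperature) in the same wells as the beta-lactamase readout. HEK293T PR-UAS-bla cells in charcoal-stripped 2% FBS received compound and R5020, then 16 h at 37C, 5% CO2.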

Test [5] in a line: qHTS assay to identify small molecule antagonists of the TGF-beta/Smad signaling pathway - cell viability counter screen (AID 1346824). Note: % is set by controls: 0 for no effect and ±100 for the full control effect; nearly all actives have a fitted effect of over 50% in size. In outline: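 SBE-bla HEK 293T cells were plated overnight at 37 C, then given compounds in DMSO plus TGF-beta1 (added as 0.25 ng/mL solution) for 5 hr. After the bla read, CellTiter-Glo was added to the same wells and luminescence read after 30 min at room temperature.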

Test [6] is described as follows: qHTS assay to identify small molecule agonists of the TGF-beta/Smad signaling pathway (AID 1346859; active = well fitted activation curve with a large enough effect in the signal ratio in the repeat runs, not every such curve was filed as active; the % refers to the signal ratio; note: series mostly up to about 77 µM; % is set by controls: 0 for no effect and ±100 for the full control effect). In outline:
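Fluorescence (ex 405 nm; em 460 and 530 nm) was read 2 h after LiveBLAzer FRET substrate at RT. The preceding compound treatment of overnight-plated SBE-bla HEK293T cells lasted 5 h at 37 C.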

For test [7], the target named is Thyrotropin-releasing hormone receptor (Homo sapiens) (UniProt P34981). In words: qHTS assay to identify small molecule antagonists of the thyrotropin-releasing hormone receptor (TRHR) signaling pathway (AID 1346877; active = well fitted inhibition curve with a large enough effect in the repeat runs, not every such curve was filed as active; note: series mostly up to about 51 µM; % is set by controls: 0 for no effect and ±100 for the full control effect). In outline: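 Screening used HEK293 cells engineered with TRHR, with a brief 5 min room-temperature compound exposure preceding addition of TRH to 1 nM. The read-out was kinetic calcium-dye fluorescence, concentration-response from 15 doses in triplicate.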

Test [8] has the same target. The test can be described thus: qHTS assay to identify small molecule agonists of the thyrotropin-releasing hormone receptor (TRHR) signaling pathway (AID 1346891; calls by dose curve; note: series mostly up to about 58 µM; % is set by controls: 0 for no effect and ±100 for the full control effect). In outline:
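Agonist-mode intracellular calcium readout: kinetic fluorescence over 3 min at 1 s intervals after compound addition to TRHR-HEK293 cells (18 h seeded, 2 h dye-loaded at 37 C). Fifteen concentrations, triplicates.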

Test [9] is described as follows: Human pregnane X receptor (PXR) small molecule agonists, qHTS cell viability counter screen (AID 1346977). Note: nearly all actives have a fitted effect of over 50% in size. Note: potency is the fitted concentration of half-maximal effect. Summed up: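 Same-well viability read: CellTiter-Fluor added after 23 hr compound exposure, fluorescence measured 1 hr later. Cells were PXR-Luc HepG2 seeded at 2,000/well in 5% charcoal-stripped FBS medium, rested 5 hr before dosing at 37 C.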
Test [10] in a line: Caspase-3/7 induction in HepG2 cells by small molecules, qHTS assay (AID 1346978). Note: % is set by controls: 0 for no effect and ±100 for the full control effect; nearly all actives have a fitted effect of over 15% in size. Summed up: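 Wild-type HepG2 cells (2,000/well) were settled 5 h at 37 C, 5% CO2, then exposed to compounds in DMSO for 17 h. Caspase-3/7 activity was read by luminescence 30 min after adding Caspase-Glo 3/7 reagent at room temperature.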
Test [11] in a line: Caspase-3/7 induction in CHO-K1 cells by small molecules, qHTS cell viability counter screen (AID 1346979). Note: nearly all actives have a fitted effect of over 35% in size. Note: potency is the fitted concentration of half-maximal effect. Summed up:
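Cytotoxicity counter screen: CellTiter-Fluor added to compound-treated wild-type CHO-K1 cells at 16 h (37C, 5% CO2), fluorescence measured 1 h later; same wells as caspase-3/7 measurement.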

Test [12] can be described thus: Caspase-3/7 induction in HepG2 cells by small molecules, qHTS cell viability counter screen (AID 1346981). Note: nearly all actives have a fitted effect of over 30% in size. Note: potency is the fitted concentration of half-maximal effect. In outline:
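Multiplexed with the caspase-3/7 assay: HepG2 cells, 16 hr compound treatment, CellTiter-Fluor viability detection by fluorescence.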

Test [13] addresses Nuclear receptor subfamily 1 group I member 2 (Homo sapiens) (UniProt O75469). In words: Human pregnane X receptor (PXR) small molecule agonists, qHTS assay (AID 1346982). Note: nearly all actives have a fitted effect of over 35% in size. Note: potency is the fitted concentration of half-maximal effect. In outline: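 We seeded PXR-Luc HepG2 cells in assay medium containing 5% charcoal-stripped FBS, added compounds 5 hr later, incubated 24 hr, and read luminescence with ONE-Glo reagent.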
Test [14] in a line: qHTS assay to identify small molecule agonists of the TGF-beta/Smad signaling pathway - cell viability counter screen (AID 1346829). Note: top concentration of the series differs between compounds; % is set by controls: 0 for no effect and ±100 for the full control effect; nearly all actives have a fitted effect of over 45% in size. In outline: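 Here the cytotoxicity of library compounds is measured in SBE-bla HEK 293T cells treated for 5 hr, using CellTiter-Glo added to wells already read for the beta-lactamase reporter.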
The nature of test [15]: Caspase-3/7 induction in CHO-K1 cells by small molecules, qHTS assay (AID 1346980). Note: % is set by controls: 0 for no effect and ±100 for the full control effect; nearly all actives have a fitted effect of over 15% in size. Summed up:
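Wild-type cells were seeded at 1,500 per well and settled 5 hr at 37 C, 5% CO2, then exposed to DMSO-dissolved compounds for 17 hr. Caspase-Glo 3/7 reagent was added, and luminescence was read after 30min at room temperature.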

A short description of test [16]: qHTS assay to identify small molecule agonists of the progesterone receptor (PR) signaling pathway - cell viability counter screen (AID 1346799; calls by dose curve; note: % is set by controls: 0 for no effect and ±100 for the full control effect; nearly all actives have a fitted effect of over 45% in size). Summed up: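 Cytotoxicity measured by CellTiter-Glo luminescence (30 min, RT) in the same wells as the PR beta-lactamase agonist read. Those HEK293T cells had 16 h compound treatment at 37 C in 2% charcoal-stripped FBS medium.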

The target in test [17] is Nuclear receptor subfamily 1 group I member 2 (Rattus norvegicus) (UniProt Q9R1A7). In words: Rat pregnane X receptor (rPXR) activation by small molecules, qHTS assay (AID 1346983). Note: % is set by controls: 0 for no effect and ±100 for the full control effect; nearly all actives have a fitted effect of over 20% in size. Conditions: rPXR luciferase reporter cells, One-Glo luminescence, 24 h; max activation: stronger effect = higher value. Summed up: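 Cell-based rPXR luciferase reporter assay, 2,000 cells per well, rested 5hr at 37 C before compound addition in DMSO, then 24 hr at 37 C. One-Glo reagent was added and luminescence read after 30 min at room temperature.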

Test [18] deals with Nuclear receptor subfamily 1 group I member 2 (Homo sapiens) (UniProt O75469). In words: CYP3A4 induction through human pregnane X receptor (PXR) by small molecules, qHTS assay (AID 1346984). Note: % is set by controls: 0 for no effect and ±100 for the full control effect; nearly all actives have a fitted effect of over 40% in size. Summed up: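 qHTS, concentration-response format: HepG2 DPX-2 line, PXR/CYP3A4-luc. Exposure 24 h, 37C. Substrate Luciferin-IPA 3uM final, 3 h. Detection One-Glo, 30 min RT.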
Test [19] shares this target. In words: Human pregnane X receptor (PXR) activation by small molecules, qHTS assay (AID 1346985). Note: % is set by controls: 0 for no effect and ±100 for the full control effect; nearly all actives have a fitted effect of over 40% in size. In outline: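 DPX-2 cells (HepG2 co-transfected with a PXR response element and a CYP3A4-promoter luciferase construct) were seeded at 2,000 per well, rested 5 hr at 37C, then exposed to DMSO-dissolved compounds for 24 hr. Activation was read as luciferase luminescence.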

Test [20] deals with Progesterone receptor (Homo sapiens) (UniProt P06401). In words: qHTS assay to identify small molecule antagonists of the progesterone receptor (PR) signaling pathway (AID 1346795; active = well fitted inhibition curve with a large enough effect in the signal ratio in the repeat runs, not every such curve was filed as active; the % refers to the signal ratio; note: potency is the fitted concentration of half-maximal effect). In outline:
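Antagonist mode with agonist R5020 at 1 nM final and 16 hr incubation at 37C. Reporter was beta-lactamase driven by UAS in HEK293T (PR-UAS-bla), 2% charcoal-stripped serum; signal from LiveBLAzer FRET substrate, 2 hr at room temperature.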

Thyrotropin-releasing hormone receptor (Homo sapiens), sequence (P34981 whole entry, looked up): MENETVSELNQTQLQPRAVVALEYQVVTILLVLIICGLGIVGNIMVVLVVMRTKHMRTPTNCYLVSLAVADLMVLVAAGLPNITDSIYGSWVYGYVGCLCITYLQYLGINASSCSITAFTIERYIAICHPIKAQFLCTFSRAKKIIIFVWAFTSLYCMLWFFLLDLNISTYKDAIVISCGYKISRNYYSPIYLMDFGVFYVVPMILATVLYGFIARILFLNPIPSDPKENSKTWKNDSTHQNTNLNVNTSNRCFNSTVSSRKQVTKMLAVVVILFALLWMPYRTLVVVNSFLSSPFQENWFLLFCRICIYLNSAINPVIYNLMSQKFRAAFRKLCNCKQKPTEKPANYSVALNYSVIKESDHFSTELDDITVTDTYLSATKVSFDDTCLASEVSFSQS
Thyrotropin receptor (Homo sapiens), sequence (P16473 whole entry, looked up): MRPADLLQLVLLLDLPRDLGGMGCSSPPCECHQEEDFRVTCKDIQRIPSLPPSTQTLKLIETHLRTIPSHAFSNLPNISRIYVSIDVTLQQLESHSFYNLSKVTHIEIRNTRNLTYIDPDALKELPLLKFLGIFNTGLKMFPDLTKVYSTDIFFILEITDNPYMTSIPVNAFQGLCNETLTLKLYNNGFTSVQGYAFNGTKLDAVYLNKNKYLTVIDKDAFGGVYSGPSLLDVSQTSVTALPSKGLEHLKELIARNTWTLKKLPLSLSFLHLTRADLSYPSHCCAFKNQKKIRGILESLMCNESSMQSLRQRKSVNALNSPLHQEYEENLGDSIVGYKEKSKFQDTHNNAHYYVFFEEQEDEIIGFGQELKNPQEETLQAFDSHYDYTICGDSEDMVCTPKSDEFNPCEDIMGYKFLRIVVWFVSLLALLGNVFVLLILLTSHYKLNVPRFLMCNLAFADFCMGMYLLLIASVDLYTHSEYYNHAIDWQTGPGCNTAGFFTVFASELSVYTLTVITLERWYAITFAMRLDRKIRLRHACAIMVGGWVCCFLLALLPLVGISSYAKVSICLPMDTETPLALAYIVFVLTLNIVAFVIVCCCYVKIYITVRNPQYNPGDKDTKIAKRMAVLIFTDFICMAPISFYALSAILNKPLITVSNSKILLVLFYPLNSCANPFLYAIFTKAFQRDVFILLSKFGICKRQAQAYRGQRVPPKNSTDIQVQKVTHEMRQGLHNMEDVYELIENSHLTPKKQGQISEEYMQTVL
Nuclear receptor subfamily 1 group I member 2 (Homo sapiens), sequence (O75469 whole entry, looked up): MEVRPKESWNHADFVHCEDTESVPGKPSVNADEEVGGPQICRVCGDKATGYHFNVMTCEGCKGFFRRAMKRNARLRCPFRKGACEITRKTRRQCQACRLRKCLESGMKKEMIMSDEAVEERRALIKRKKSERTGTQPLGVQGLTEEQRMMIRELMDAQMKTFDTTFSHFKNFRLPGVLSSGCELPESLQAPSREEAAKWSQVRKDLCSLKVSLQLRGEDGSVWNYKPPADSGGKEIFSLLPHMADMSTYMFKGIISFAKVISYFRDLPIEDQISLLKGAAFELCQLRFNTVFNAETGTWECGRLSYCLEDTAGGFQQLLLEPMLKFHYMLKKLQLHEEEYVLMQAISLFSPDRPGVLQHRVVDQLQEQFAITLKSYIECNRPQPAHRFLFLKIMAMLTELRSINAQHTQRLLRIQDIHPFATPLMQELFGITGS
Progesterone receptor (Homo sapiens), sequence (P06401 whole entry, looked up): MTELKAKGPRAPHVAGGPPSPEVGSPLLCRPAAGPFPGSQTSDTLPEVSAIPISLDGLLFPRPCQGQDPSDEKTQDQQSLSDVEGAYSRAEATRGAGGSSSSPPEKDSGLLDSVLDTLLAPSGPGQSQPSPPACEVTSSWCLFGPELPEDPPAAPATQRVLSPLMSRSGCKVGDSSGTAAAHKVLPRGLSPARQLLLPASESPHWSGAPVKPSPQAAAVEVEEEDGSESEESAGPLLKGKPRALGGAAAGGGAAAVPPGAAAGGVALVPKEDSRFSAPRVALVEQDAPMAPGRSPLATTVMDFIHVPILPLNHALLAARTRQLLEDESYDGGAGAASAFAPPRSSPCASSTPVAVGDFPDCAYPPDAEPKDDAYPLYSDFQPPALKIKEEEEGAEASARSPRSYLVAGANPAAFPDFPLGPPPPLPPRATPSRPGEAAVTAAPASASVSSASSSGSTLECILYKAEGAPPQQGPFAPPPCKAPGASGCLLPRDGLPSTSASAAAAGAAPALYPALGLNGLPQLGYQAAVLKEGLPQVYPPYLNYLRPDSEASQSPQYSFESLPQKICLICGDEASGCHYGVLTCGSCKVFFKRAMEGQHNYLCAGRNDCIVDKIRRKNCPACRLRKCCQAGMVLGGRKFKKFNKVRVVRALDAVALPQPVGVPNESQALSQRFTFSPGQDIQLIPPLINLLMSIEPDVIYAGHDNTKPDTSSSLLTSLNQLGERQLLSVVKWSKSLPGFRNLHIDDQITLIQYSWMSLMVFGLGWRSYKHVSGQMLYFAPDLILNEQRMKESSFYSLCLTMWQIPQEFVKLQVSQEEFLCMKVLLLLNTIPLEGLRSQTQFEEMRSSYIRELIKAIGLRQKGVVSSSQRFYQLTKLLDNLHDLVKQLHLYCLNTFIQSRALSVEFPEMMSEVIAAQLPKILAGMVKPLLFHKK
Nuclear receptor subfamily 1 group I member 2 (Rattus norvegicus), sequence (Q9R1A7 whole entry, looked up): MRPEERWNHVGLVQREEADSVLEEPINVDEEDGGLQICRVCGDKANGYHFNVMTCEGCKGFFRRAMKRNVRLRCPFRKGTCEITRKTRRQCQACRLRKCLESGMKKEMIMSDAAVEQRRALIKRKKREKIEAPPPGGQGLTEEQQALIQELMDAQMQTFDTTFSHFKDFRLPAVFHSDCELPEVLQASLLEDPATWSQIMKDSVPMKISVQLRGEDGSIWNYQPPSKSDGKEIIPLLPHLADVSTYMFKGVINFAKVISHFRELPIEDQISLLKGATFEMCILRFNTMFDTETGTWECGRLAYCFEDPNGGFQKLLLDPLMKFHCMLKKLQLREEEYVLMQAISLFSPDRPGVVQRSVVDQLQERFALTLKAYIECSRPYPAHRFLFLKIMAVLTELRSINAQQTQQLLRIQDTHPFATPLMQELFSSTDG

Regarding `CS(=O)(=O)c1ccc(-c2cn3ccccc3n2)cc1`, the Potency result in [1], in [2], in test [3], in [5], in test [6] and in test [8] was “inactive” throughout. Moreover, the Potency result in test [9], in test [10], in test [11] and in test [12] was “inactive” each time. Moreover, the Potency is 29.8 µM (active) in test [4] and 2.66 µM (active) in test [13]. Also, the compound was called inactive in [7].

With `c1ccc2c(c1)CCc1ccccc1N2`, the Potency entry in test [1], in test [2], in [3], in test [4], in [14] and in [6] was “inactive” in each case. For the same compound, the Potency result in [8], in test [9], in [10], in test [11], in test [15] and in [12] was “inactive” each time. Besides, in test [7], the call was inactive. The Potency in test [13] was 61.4 µM (active) and inactive.

Take `CCCCC(CC)COP(=O)(O)O` (configuration not stated): the Potency result in test [1], in test [2], in test [3], in [16], in test [5] and in [6] was “inactive” throughout. Also, the Potency entry in test [9], in test [10], in test [11], in test [12] and in test [13] was “inactive” each time.

Turning to `COC(=O)C1=C(C)NC(C)=C(C(=O)O[C@@H]2CCCN(Cc3ccccc3)C2)[C@@H]1c1cccc([N+](=O)[O-])c1`, the Potency entry in test [1], in test [2], in [5], in test [14], in test [6] and in test [8] was “inactive” each time. Also, the Potency entry in [10] and in [15] was “inactive” each time. Further, in test [7], the call was inactive. In addition, the values for the Potency in [11] and in test [13] were 29.8 µM (active) and 2.11 µM (active), respectively.

Consider `CC(C)Nc1cccnc1N1CCN(C(=O)c2cc3cc(NS(C)(=O)=O)ccc3[nH]2)CC1`, for which the Potency entry in test [1], in test [2], in [3], in test [16], in [5] and in [14] was “inactive” throughout. Moreover, the Potency result in test [6], in test [9], in test [10], in test [11], in [15] and in test [12] was “inactive” throughout. Besides, the Potency entry in [13], in test [18] and in [19] was “inactive” each time. For the same compound, in [17], the max activation was 0.79% (inactive).

Consider `C[C@]1(Cn2ccnn2)[C@H](C(=O)O)N2C(=O)C[C@H]2S1(=O)=O`, for which the Potency result in [1], in test [2], in test [4], in test [16], in test [5] and in [6] was “inactive” in each case. In addition, the Potency result in [8], in test [10], in test [11], in test [15], in test [12] and in [13] was “inactive” in each case. Besides, the Potency result in test [18] and in [19] was “inactive” throughout. Further, the result in test [7] was inactive. In addition, in [17], the max activation was -2% (inactive).

On to `CCOC(=O)c1ccccc1C(=C1C=C(Br)C(=O)C(Br)=C1)c1cc(Br)c(O)c(Br)c1`, for which the Potency result in test [1], in [2], in test [14], in test [6], in test [8] and in test [10] was “inactive” throughout. Besides, the Potency result in test [15] is “inactive”. Moreover, the Potency is 18.2 µM (active) in [20] and 51.3 µM (active) in test [13]. Also, in test [7], the call was inactive.

Turning to `Cc1ccc(CO)cc1`, the Potency result in test [1], in test [2], in test [4], in [5], in test [6] and in [8] was “inactive” throughout. In addition, the Potency entry in test [9], in [10], in test [11], in test [15], in test [12] and in test [13] was “inactive” in each case. In addition, in [3], the Potency is 17.4 µM (active). Further, in test [7], the call was inactive.

With `Nc1nnc(-c2ccc([N+](=O)[O-])o2)o1`, the Potency result in test [1], in test [3], in test [5], in test [14], in test [6] and in test [10] was “inactive” each time. The Potency entry in [15] and in test [13] was “inactive” each time. In addition, the Potency was 61.1 µM (active) in test [2], 27.3 µM (active) in test [9], 54.5 µM (active) in test [11] and 68.6 µM (active) in [12].
